# Data as given in the supplement of paper PMC6555819.
# Key:
# Assay in all cases: PBM binding z-score (relative to random genomic background probes); higher = stronger binding; sequences stand for … in GC…GCGATTGACAGCGTAGAATGAAGG
# [1] = system: PPARg:RXRa DBDmut IVT, anti-RXR (DBD mutation: RXRa K156A/R161A, NR concentration 270 nM, RXRa partner concentration 90 nM)
# How it was run: (§1)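 Custom Agilent 4×180K protein-binding microarrays carried double-stranded probes. Their 34-nt variable regions held direct-repeat seeds, single-nucleotide variants, half-site ablations and random human genomic background sequences. Arrays were incubated 1 h with ligand-free nuclear receptor dimers in PBS pH 7.4, 2% milk, 0.02% Triton X-100, 1 mM DTT, 0.2 mg/mL BSA and 0.4 mg/ml salmon testes DNA. Antibodies against each partner (one per run) detected binding, and scanned fluorescence was regression-normalized. Binding z-scores use random background probes as reference.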
# [2] = system: PPARg:RXRa IVT, anti-PPARg (NR concentration 270 nM, RXRa partner concentration 90 nM)
# How it was run: as §1
# [3] = system: PPARg DBDmut:RXRa IVT, anti-PPARg (DBD mutation: PPARg1 K132A/R137A, NR concentration 270 nM, RXRa partner concentration 90 nM)
# How it was run: as §1
# [4] = system: PPARg DBDmut IVT, anti-PPARg (DBD mutation: PPARg1 K132A/R137A, NR concentration 270 nM)
# How it was run: as §1
# [5] = system: PPARg homodimer (NR concentration 180 nM)
# How it was run: as §1
# [6] = system: PXR:RXRa (NR concentration 270 nM, RXRa partner concentration 90 nM)
# How it was run: as §1
# [7] = system: PXR homodimer (NR concentration 270 nM)
# How it was run: as §1
# [8] = system: RARa:RXR (NR concentration 270 nM, RXRa partner concentration 90 nM)
# How it was run: as §1
# [9] = system: RARa homodimer (NR concentration 270 nM)
# How it was run: as §1
# [10] = system: RARb:RXRa (NR concentration 270 nM, RXRa partner concentration 90 nM)
# How it was run: as §1
# [11] = system: RARb homodimer (NR concentration 270 nM)
# How it was run: as §1
# [12] = system: RARg:RXRa (NR concentration 270 nM, RXRa partner concentration 90 nM)
# How it was run: as §1
# [13] = system: RARg homodimer (NR concentration 270 nM)
# How it was run: as §1
# [14] = system: RXRa DBDmut IVT, anti-RXR (DBD mutation: RXRa K156A/R161A, NR concentration 90 nM)
# How it was run: as §1
# [15] = system: RXRa homodimer (NR concentration 180 nM)
# How it was run: as §1
# [16] = system: THRa:RXRa (NR concentration 90 nM, RXRa partner concentration 90 nM)
# How it was run: as §1
# [17] = system: THRa homodimer (NR concentration 90 nM)
# How it was run: as §1
# [18] = system: VDR homodimer (NR concentration 270 nM)
# How it was run: as §1
Sequence,PBM binding z-score [1],PBM binding z-score [2],PBM binding z-score [3],PBM binding z-score [4],PBM binding z-score [5],PBM binding z-score [6],PBM binding z-score [7],PBM binding z-score [8],PBM binding z-score [9],PBM binding z-score [10],PBM binding z-score [11],PBM binding z-score [12],PBM binding z-score [13],PBM binding z-score [14],PBM binding z-score [15],PBM binding z-score [16],PBM binding z-score [17],PBM binding z-score [18]
TTACCAAGGTGAGCTGAGGTGGTTGATCCAACTC,0.594,1.48,-0.51,-0.991,-0.428,0.478,-0.709,1.53,-0.848,0.757,-0.15,0.00376,-0.00239,-0.813,0.0948,2.98,-0.0561,-0.641
AGTCAAAGTTCATGACGAGGTAACGTAAAGCACG,0.137,3.44,1.06,1.37,3.26,4.93,1.98,4.61,0.824,4.84,3.83,6.13,5.76,4.29,4.9,4.23,1.02,4.11
TTACCAAGGTGAGCCGAGGTCGTTGATCCAACTC,1.46,2.45,0.0524,0.067,-0.0527,4.95,0.39,1.95,-0.75,1.99,1.75,1.67,1.38,-0.0655,1.77,4.53,1.49,1.98
CCAGACAGGTAAAAGGTAACTCAGTCTGGTACGC,0.377,0.821,-0.535,-0.566,0.614,0.265,0.0427,0.712,0.346,0.382,0.19,0.33,0.29,-0.178,1.09,0.372,-0.238,0.202
CCAGACAGGTGACAGGTAACTCAGTCTGGTACGC,1.77,1.46,-0.216,-0.746,0.536,-0.209,0.203,0.0624,0.656,0.724,0.331,0.209,0.537,-0.242,0.665,0.126,-0.089,-0.0347
ATCTCTAAGTAACAAGTTCAGTGAAAGAGAGGAC,0.199,0.166,0.885,0.883,1.43,1.63,1.97,1.18,1.73,1.57,1.84,0.884,1.24,1.06,0.744,0.981,0.691,2.61
CGTCCAAGGGCATAGGAGGTCAGTGAAGACAGAT,0.6,2.11,-0.528,-0.863,1.67,4.38,1.16,3,0.923,3.53,3.72,3.42,3.68,1.44,2.65,4.64,0.738,2.25
GATACAGGGTCAAGGCCAGACTACGCGTATTGAT,2.8,3.83,0.238,0.461,2.54,4.03,0.191,4.98,0.813,4.6,3.74,5.51,5.17,2.76,5.73,3.8,1.55,2.1
AATACAGGGTCATCGTAGACCAGAGTACGCACAG,3.19,4.37,1.62,0.874,2.94,4.27,0.967,5.09,1.49,4.3,3.31,5.66,5.19,3.73,6.72,3.67,1.24,4.03
CCTAGCAGGCCAGGGGCACTCAAGCATTTCGCTT,0.0628,-0.609,-1.68,-1.6,-1.02,-0.801,-0.66,-0.684,-1.15,0.377,-0.0718,-0.38,-0.0557,-1.12,-0.341,-0.336,-1.01,-0.769
CCTAGCAGGCCAGGGTCACTTAAGCATTTCGCTT,0.351,1.01,-1.25,-0.972,0.813,2.15,-0.248,2.71,0.0986,2.54,2.51,2.93,2.28,0.27,3.13,2.67,0.864,1.25
CTCGAAAGGTCGTTCTCAGGTGAGTATACCAAAC,0.679,1.61,0.926,0.753,2.11,3.62,0.471,4.19,-0.0759,3.71,2.86,5.28,3.33,3.44,4.39,4.46,1.46,2.59
GCTGCTAGGCCAGGTTGGTCAGCTAACGGGTACG,-0.104,-0.575,-1.57,-1.24,-1.2,-1.06,-0.918,-0.979,-0.954,0.166,6.85e-05,-0.5,-0.124,-0.332,-0.773,-0.787,-1.23,-0.861
CGAACTAGGTCATTGACAGGAGAGTGAATAGTAA,7.92,8.28,2.36,3.6,1.32,1.04,0.0101,1.99,0.473,3.65,2.29,3.65,4.2,2.21,2.23,2.48,0.629,0.844
TGAATGAGGTTATAAGATAAGGGAACGTTGCAAA,0.589,1.42,1.45,0.957,0.436,0.669,0.0149,1.32,-0.0101,1.04,0.00548,1.36,1.01,0.619,1.79,1.68,0.04,0.0331
ACTAGCAGGCCAAGGGTCACTCTAGATTAGTCCG,0.951,3.59,-0.404,-0.203,2.32,2.94,-0.367,4.14,-0.113,3.1,3.64,3.81,3.34,0.668,3.3,2.32,-0.0207,1.03

Sequence,PBM binding z-score [1],PBM binding z-score [2],PBM binding z-score [3],PBM binding z-score [4],PBM binding z-score [5],PBM binding z-score [6],PBM binding z-score [7],PBM binding z-score [8],PBM binding z-score [9],PBM binding z-score [10],PBM binding z-score [11],PBM binding z-score [12],PBM binding z-score [13],PBM binding z-score [14],PBM binding z-score [15],PBM binding z-score [16],PBM binding z-score [17],PBM binding z-score [18]
AGAATGAGGTTACCAAAGATCAGAGAAACGCTTG,3.76,3.32,1.01,0.709,0.304,1.28,0.161,2.02,0.489,2.09,0.638,2.17,1.6,1.04,2.47,2.64,0.519,0.185
TCTTGTAGATCAAGCAGGTTAAGATAGCCTGAGT,1.74,0.733,0.115,0.351,0.386,0.406,-0.159,0.668,-0.0619,0.309,0.14,0.091,0.0595,0.547,0.359,0.324,-0.172,-0.247
AAATGTAGGTTAGCTGGGGTCATTCAGACTAGGC,7.19,7.11,4.54,3.23,3.17,6.55,4.04,6.04,0.836,3.28,3.76,4.06,2.95,1.87,5.4,5.36,3.23,5.33
TAGCCTAGGTCACTGGGCCAGTATAGTACGCATC,3.48,5.27,1.2,0.865,0.976,1.32,-0.648,1.93,-0.15,3.91,3.06,3.92,4.68,0.296,2.8,2.92,0.878,0.192
TCATATAGGTACATGCTAGGTGAAAGTCCGATCT,2.58,1.73,0.847,1.54,0.444,0.528,0.248,0.868,0.997,0.432,0.598,0.521,0.462,2.05,0.745,2.02,0.723,0.987
ACTAGGAGGCCAAGGGTCACTCAAGATTAGTCCG,1.26,3.95,-0.025,-0.509,3.03,3.57,0.414,4.7,1.03,3.64,3.93,4.72,4.05,0.5,4.48,2.63,0.41,1.51
ATCTCTAGGTAAGACTCCGTTCAGTGAAGAACGC,2.22,1.25,0.571,0.804,1.16,0.0673,0.0511,0.105,0.882,0.229,0.62,0.111,0.108,0.35,-0.00325,0.381,0.809,0.435
ACAGACAGGTGATGAAGGTAACTCATGCTATCAT,0.199,0.711,-0.0414,-0.123,-0.0711,-0.216,-0.133,-0.118,0.279,0.221,0.0338,0.394,0.615,-0.0265,0.382,0.149,-0.485,-0.456
CCTAGATGGTCAAGGTCACACACGCTATAGGTAC,1.66,3.08,1.08,0.88,3.58,4.21,2.09,4.57,2.52,4.29,4.55,4.69,4.96,2.04,4.74,4.1,3.84,3.61
GCTGCTAGGTTAGGTTGGTCAGCTAACGGGTACG,1,0.292,-1.46,-0.928,-0.465,-0.364,-0.359,-0.327,-0.345,0.767,0.8,0.0162,0.355,0.0127,-0.131,0.0584,-0.34,0.253
ACTTACGGGTTAACGAGGTTATAGCACGCGTATA,1.74,2.15,0.886,1.18,1.01,2.88,0.801,2.6,0.88,1.69,1.62,2.26,1.43,1.02,3.01,3.09,0.992,1.96
ATCGCAAGGTCGACGAGGTGAGTATACACCGTTT,-0.013,1.1,0.104,0.00511,0.0263,1.89,0.566,2.55,-0.403,2.49,1.72,2.58,2.37,1.32,2.26,3.41,1.26,1.21
ATCTCTAGGTAAAGATAGTTCACTGAATGCAAAT,2.05,1.64,0.743,0.839,1.04,1.81,0.848,1.12,0.837,1.26,1.54,1.1,1.18,0.234,0.828,1.31,0.149,1.13
TGTTGTAGATCAAGCAGGTTAAGAAAGCCTGAGT,-0.275,0.329,0.0224,-0.646,-0.211,0.13,0.0391,0.16,0.163,-0.116,0.0369,-0.0637,0.062,-1.02,-0.024,0.0864,-0.545,-0.058
ACTTACGGATCAACGAGGTTATAGCACGCGTATA,0.402,0.468,0.823,0.952,0.607,1.41,0.695,1.5,1.25,0.645,0.98,0.642,0.684,0.778,1.46,1.83,0.943,1.39
